For some assays here: Entries with a potency or affinity are not part of this list.
How the values were obtained:
Set-up in all cases: scale not given: direction of the effect not stated beside the values
[1] = molecular target: Protein translocase subunit SecA (Escherichia coli (strain K12)) (UniProt P10408); test: Assay to Identify E. coli SecA ATPase Inhibitors; type: functional; details: 30 µM
[2] = molecular target: T1, Ubiquitin-activating enzyme e1, putative (Leishmania donovani (strain BPK282A1)) (UniProt E9BSI1); test: Leishmania donovani Ubiquitin Activating Enzyme (LdE1); type: functional; details: 30 µM
T1 sequence (whole entry): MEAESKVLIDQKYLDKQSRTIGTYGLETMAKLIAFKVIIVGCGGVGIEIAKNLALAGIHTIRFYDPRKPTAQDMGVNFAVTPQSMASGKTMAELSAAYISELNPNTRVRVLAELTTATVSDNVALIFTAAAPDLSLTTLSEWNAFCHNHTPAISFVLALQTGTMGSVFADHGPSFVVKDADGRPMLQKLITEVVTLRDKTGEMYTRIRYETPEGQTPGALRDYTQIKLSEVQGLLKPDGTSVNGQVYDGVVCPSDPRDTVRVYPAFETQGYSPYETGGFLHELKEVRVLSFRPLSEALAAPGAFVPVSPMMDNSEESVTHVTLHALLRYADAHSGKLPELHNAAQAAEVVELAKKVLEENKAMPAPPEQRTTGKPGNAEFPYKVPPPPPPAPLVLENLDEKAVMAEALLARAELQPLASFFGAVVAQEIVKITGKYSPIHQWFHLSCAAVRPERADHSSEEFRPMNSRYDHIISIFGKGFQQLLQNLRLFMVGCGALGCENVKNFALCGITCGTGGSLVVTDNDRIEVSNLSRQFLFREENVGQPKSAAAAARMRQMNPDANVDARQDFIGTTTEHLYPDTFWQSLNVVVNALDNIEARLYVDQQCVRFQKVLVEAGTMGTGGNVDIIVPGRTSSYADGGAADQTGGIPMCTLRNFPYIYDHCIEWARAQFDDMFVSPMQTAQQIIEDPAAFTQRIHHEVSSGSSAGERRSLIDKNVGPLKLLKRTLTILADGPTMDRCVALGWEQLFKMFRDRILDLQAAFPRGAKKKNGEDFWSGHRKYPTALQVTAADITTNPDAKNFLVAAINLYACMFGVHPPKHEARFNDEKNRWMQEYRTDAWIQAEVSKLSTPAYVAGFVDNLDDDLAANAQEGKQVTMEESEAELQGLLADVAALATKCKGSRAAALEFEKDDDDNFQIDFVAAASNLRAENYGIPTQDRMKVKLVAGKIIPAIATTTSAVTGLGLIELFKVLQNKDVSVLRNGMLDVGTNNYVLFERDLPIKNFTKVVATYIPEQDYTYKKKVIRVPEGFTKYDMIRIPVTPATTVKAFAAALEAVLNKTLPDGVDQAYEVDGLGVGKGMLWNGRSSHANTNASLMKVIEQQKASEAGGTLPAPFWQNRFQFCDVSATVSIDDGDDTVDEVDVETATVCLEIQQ

[3] = molecular target: AMP-activated protein kinase, AMPK (Homo sapiens) (UniProt P54646+O43741+P54619+Q9UGJ0+Q9Y478+Q13131+Q9UGI9); test: AMP-dependent Kinase enzyme assay. An in vitro enzyme assay that detects ADP turnover that is directly proportional to AMPK activity. This uses naive AMPK that is activated during the assay with MK-8722; type: functional; details: 30 µM
[4] = molecular target: Sialic acid-binding Ig-like lectin 9 (Homo sapiens) (UniProt Q9Y336); test: Hs-Siglec9 ALPHAscreen SOP 20170721; details: 10 µM
Sequence of Sialic acid-binding Ig-like lectin 9 (Homo sapiens) (Q9Y336 whole entry): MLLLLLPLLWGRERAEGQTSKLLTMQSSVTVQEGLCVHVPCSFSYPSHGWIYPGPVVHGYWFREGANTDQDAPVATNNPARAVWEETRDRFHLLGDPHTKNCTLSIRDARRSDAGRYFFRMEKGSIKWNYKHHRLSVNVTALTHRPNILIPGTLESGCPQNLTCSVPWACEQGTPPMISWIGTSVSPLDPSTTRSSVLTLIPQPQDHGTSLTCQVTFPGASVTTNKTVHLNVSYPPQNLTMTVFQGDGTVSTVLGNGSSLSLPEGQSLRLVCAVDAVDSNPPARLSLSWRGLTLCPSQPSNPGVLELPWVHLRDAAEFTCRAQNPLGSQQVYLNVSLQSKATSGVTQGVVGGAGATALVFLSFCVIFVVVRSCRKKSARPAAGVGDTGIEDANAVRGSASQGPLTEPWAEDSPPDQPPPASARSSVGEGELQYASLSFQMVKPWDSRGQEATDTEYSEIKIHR

Trypanosoma cruzi = test: Trypanosoma cruzi phosphomannomutase and mannose-1-phosphate guanylyltransferase assay; type: functional; details: 10 µM
[5] = molecular target: T2, Arginase-2, mitochondrial (Homo sapiens) (UniProt P78540); test: in vitro enzyme assay to detect the production of urea directly proportional to the activity of Arginase II; type: functional; details: 33.3 µM; further: in the data most compounds retested in dose-response had high values
T2 sequence (whole entry): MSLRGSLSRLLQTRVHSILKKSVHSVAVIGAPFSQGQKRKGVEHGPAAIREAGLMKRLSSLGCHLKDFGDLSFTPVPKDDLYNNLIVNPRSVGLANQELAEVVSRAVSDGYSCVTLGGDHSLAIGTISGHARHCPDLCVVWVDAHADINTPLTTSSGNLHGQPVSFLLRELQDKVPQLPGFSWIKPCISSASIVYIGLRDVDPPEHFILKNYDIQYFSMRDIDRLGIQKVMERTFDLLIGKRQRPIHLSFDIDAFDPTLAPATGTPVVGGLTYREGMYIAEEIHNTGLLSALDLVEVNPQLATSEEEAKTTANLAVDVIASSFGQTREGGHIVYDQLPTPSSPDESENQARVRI

[6] = molecular target: T3, Proteasome subunit beta (Trypanosoma cruzi) (UniProt O96673); test: Trypanosoma cruzi proteasome chymotrypsin-like activity (TcProtChymo) assay.; further: in the data most compounds retested in dose-response had high values; type: functional; details: 9.37 µM
T3 sequence (whole entry): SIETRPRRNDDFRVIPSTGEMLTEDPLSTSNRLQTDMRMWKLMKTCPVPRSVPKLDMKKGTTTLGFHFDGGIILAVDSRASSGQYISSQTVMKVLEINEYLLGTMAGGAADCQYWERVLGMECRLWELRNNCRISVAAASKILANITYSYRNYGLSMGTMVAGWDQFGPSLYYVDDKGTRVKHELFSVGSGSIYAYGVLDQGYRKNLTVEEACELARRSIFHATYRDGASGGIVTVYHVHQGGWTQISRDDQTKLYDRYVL

Homo sapiens = species: Homo sapiens; test: To identify inhibition of the IFN signalling (Jak-Stat) pathway via expression of an eGFP reporter gene under the control of an IFN-stimulated response element (ISRE) containing MxA promoter.; type: functional; details: 30 µM
[7] = molecular target: T4, Tyrosyl-tRNA synthetase, putative (Trypanosoma cruzi (strain CL Brener)) (UniProt Q4DSP6); test: Trypanosoma cruzi tyrosyl tRNA synthetase (TcYRS) _High Tyrosine SOP; type: functional; details: 30 µM; further: in the data most compounds retested in dose-response had high values
T4 sequence (whole entry): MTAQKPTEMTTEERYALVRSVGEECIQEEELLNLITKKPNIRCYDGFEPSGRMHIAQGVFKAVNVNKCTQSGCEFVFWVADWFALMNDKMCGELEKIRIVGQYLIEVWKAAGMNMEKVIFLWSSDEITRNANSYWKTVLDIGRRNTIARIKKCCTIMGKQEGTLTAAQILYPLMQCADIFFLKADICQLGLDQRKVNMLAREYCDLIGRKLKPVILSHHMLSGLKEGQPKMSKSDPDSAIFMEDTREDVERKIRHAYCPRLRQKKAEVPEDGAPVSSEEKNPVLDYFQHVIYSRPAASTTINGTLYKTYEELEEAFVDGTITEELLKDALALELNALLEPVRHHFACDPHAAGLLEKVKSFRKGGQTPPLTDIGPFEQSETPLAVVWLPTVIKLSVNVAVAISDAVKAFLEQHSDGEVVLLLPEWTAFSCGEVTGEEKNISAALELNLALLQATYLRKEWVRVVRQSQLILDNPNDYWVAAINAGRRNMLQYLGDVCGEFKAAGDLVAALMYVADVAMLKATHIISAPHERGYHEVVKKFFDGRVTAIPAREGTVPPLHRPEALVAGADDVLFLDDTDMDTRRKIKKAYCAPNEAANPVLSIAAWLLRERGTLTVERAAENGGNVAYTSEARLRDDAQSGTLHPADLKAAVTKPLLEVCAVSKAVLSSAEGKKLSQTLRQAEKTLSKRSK

[8] = molecular target: T4, Tyrosyl-tRNA synthetase, putative (Trypanosoma cruzi (strain CL Brener)); test: Trypanosoma cruzi tyrosyl tRNA synthetase (TcYRS) SOP; type: functional; details: 30 µM
[9] = molecular target: Chromo domain-containing protein 1 (Saccharomyces cerevisiae (strain ATCC 204508 / S288c) (Baker's yeast)) (UniProt P32657); test: ScCHD-1 Enzyme Inhibition Assay; type: functional; details: 30 µM; further: in the data most compounds retested in dose-response had high values
Sequence of Chromo domain-containing protein 1 (Saccharomyces cerevisiae (strain ATCC 204508 / S288c) (Baker's yeast)) (P32657 whole entry, the tested form may be a part): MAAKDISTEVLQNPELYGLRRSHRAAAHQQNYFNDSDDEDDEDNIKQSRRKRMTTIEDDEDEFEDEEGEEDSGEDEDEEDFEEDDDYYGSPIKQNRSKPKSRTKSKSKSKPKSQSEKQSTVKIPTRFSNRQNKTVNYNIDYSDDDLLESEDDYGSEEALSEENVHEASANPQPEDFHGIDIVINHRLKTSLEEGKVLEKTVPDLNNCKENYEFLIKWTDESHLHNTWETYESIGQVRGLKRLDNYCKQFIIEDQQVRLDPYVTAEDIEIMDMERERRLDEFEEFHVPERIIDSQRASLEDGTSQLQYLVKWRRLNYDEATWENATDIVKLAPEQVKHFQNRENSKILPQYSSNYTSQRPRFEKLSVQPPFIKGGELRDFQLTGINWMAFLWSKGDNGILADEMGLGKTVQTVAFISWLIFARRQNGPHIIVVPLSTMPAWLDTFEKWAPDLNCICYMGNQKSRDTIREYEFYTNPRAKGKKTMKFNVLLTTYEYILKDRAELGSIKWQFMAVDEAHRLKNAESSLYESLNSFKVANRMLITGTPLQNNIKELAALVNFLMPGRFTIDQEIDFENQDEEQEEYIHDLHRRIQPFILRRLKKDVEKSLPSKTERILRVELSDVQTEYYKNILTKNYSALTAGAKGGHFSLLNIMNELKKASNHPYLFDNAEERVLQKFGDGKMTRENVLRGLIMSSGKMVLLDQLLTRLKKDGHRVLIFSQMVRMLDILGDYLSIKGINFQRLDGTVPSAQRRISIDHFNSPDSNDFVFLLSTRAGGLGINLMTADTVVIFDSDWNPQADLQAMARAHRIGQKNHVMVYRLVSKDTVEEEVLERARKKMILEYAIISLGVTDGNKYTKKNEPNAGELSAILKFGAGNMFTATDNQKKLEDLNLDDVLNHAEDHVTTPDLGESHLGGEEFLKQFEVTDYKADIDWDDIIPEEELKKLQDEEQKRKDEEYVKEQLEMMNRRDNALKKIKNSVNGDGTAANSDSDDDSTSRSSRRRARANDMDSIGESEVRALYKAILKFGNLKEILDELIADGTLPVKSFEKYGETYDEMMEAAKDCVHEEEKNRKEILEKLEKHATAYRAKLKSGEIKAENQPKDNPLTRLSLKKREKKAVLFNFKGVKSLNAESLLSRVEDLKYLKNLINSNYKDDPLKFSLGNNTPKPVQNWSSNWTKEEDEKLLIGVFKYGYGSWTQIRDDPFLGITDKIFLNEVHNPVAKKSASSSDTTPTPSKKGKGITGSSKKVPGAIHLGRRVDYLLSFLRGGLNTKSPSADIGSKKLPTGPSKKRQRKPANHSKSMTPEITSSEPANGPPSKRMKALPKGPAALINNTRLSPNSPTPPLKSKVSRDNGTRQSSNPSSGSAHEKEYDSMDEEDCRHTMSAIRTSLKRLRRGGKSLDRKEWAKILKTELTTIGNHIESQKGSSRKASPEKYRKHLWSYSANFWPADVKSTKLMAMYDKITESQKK

Sequence of Protein translocase subunit SecA (Escherichia coli (strain K12)) (P10408 whole entry): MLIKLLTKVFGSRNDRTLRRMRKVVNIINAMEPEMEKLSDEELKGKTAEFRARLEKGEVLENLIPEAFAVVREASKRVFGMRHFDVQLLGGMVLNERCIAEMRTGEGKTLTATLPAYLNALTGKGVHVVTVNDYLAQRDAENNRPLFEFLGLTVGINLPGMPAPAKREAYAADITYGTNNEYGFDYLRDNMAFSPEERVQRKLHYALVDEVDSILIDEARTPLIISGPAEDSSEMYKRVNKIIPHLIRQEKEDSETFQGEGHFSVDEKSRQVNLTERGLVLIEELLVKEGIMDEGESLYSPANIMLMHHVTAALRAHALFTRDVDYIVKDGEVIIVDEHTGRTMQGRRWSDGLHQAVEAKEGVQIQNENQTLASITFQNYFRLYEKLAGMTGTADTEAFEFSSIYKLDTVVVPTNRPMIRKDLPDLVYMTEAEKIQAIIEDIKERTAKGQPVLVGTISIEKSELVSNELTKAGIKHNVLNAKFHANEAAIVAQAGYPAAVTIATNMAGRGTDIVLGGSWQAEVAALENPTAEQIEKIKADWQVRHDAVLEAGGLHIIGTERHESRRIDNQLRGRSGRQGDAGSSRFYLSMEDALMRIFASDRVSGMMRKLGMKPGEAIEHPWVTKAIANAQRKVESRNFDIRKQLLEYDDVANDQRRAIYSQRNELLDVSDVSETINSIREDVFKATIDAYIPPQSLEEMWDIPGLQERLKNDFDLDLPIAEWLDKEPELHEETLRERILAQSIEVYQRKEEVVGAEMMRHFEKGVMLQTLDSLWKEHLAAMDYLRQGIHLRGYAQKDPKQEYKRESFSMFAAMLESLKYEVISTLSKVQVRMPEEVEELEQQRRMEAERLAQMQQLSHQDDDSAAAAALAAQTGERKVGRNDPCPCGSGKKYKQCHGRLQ

| Compound | Percent Effect [1] [%] | Percent Effect [2] [%] | Percent Effect [3] [%] | Percent Effect [4] [%] | Percent Effect (Trypanosoma cruzi) [%] | Percent Effect [5] [%] | Percent Effect [6] [%] | Percent Effect (Homo sapiens) [%] | Percent Effect [7] [%] | Percent Effect [8] [%] | Percent Effect [9] [%] |
| --- | --- | --- | --- | --- | --- | --- | --- | --- | --- | --- | --- |
| O=C(c1ccco1)N1CC[C@H]2[C@H]1CCN2CC1CCOCC1 | -5.53 | 0 | 11.2 | -3.38 | -3.74 | 1.17 | -2.56 | 6.93 | 6.38 | 3.85 | -1.01 |
| CCN(CCNC(=O)c1ccccc1Br)C1CC1 | -1.99 | -6.33 | -0.476 | -1.28 | -0.923 | 7.53 | 10.3 | 5.43 | 1.04 | -10.1 | -18 |
| CC(C)Oc1ccc(CNC(=O)CC(F)(F)F)cc1F | -5.61 | 10.5 | -1.12 | 6.95 | -2.52 | 1.08 | 1.78 | -11.2 | 4.43 | 11.1 | -4.45 |
| CN(C)c1cc(C(=O)NCCc2nnc(-c3ccco3)[nH]2)ccn1 | -2.63 | 2.63 | 0.765 | -1.33 | -2.63 | -4.73 | 5.46 | 0.0854 | 4.25 | 10.4 | -3.29 |
| Cc1ccsc1CN(CCN(C)C)Cc1ccccn1 | -5.5 | 4.17 | -16.2 | 21.2 | 5.15 | 18.5 | 11.1 | -4.45 | 7.37 | 15.4 | -9.23 |
| COCCN1CCN(C(=O)c2cc(C(C)C)on2)[C@H]2CS(=O)(=O)C[C@H]21 | -4.23 | 1.39 | -4.33 | -3.43 | -3.6 | -0.442 | 17.2 | -5.77 | 2.1 | 0 | -2.65 |
| CNC(=O)c1ccc(C(=O)N2CCCC(n3cc(C)cn3)C2)cn1 (configuration not stated) | -7.4 | 26 | -0.148 | 5.41 | 9.18 | 3.56 | 12 | 26.2 | 9.71 | 26.8 | -11.2 |
| O=C(COc1cccc2c1CCC2=O)NCCOc1ccccc1 | -0.203 | 2.63 | -0.945 | -8.98 | -6.33 | 3.55 | 9.68 | 40.1 | -1.06 | 0 | -2.69 |
| CC(Cc1ccco1)NC(=O)Nc1ccc(N2CCOCC2)nc1 (configuration not stated) | -3.25 | 15.8 | -15.8 | 11.3 | 1.5 | 0.383 | 11.2 | -9.28 | 3.43 | 19.5 | -11.4 |
| NC(=O)CCOc1nc(-c2ccccc2Cl)no1 | -6.94 | 2.74 | -11.9 | 31.6 | 8.23 | -1.82 | 8.87 | -2.22 | 4.3 | 15 | -6.33 |
| O=C(c1ccncc1)N1CCCn2c(CN3CCCCC3)nnc2C1 | -3.23 | 2.67 | 9.49 | 2.61 | 4.13 | -5.36 | 5.9 | -3.57 | 5.32 | -1.28 | 1.13 |
| Cc1nn(C)c(C)c1CCC(=O)N1CCCC1Cn1cccn1 (configuration not stated) | -4.71 | -2.7 | 5.43 | -1.49 | -3.52 | 2.08 | 3.63 | -0.691 | 1.98 | 11 | 1.96 |
| CC(NCc1cccnc1)c1ccc(OCC(=O)NC2CC2)cc1 (configuration not stated) | -4.57 | 1.27 | 10.2 | 0.488 | -2.15 | -0.215 | 12.2 | -0.549 | -2.08 | -2.53 | 4.29 |
| O=C1CC(NCc2ccncc2)CN1Cc1cccc(F)c1 (configuration not stated) | -3.06 | -2.7 | -0.958 | 0.392 | -2.9 | -2.86 | 11.6 | -9.68 | 1.59 | 2.44 | -0.358 |
| CN(C)c1cc2c(nn1)CCN(C(=O)C1Cc3ccccc3S1)C2 (configuration not stated) | -3.54 | 10.1 | -4.45 | 16 | 5.76 | 1.14 | 8.27 | -10.7 | 7.39 | 11.4 | 9.74 |
| CC(C)c1cc(NCC(O)CO)n2nccc2n1 (configuration not stated) | -2.58 | 8.11 | 0.503 | 25.3 | 3.48 | 11.9 | 19.3 | 9 | 1.59 | 12.2 | -9.93 |
| COC[C@H]1CCC[C@]12CN(C(=O)NCc1ccccc1)CCO2 | -5 | 20 | -4.55 | 9.51 | 2.75 | -7.22 | 13.5 | 2.52 | 3.17 | 10.3 | -9.21 |
| CC(CNC(=O)N1CCN(c2cnccn2)CC1)Cc1cccs1 (configuration not stated) | -2.51 | 2.7 | 6.5 | 15.7 | -1.95 | -1.67 | 10.6 | -1.65 | 0.99 | -6.1 | 0.413 |
| Cc1nc2cc(C3CCN(Cc4cccc(F)c4F)C3)nn2c(O)c1C (configuration not stated) | -0.873 | 12.2 | 12.9 | -3.49 | 0.988 | -1.16 | 2.81 | 10.8 | 3.23 | 11.7 | -14.4 |
| CC(C)n1ccnc1CN1CCCN(C(=O)CC2C=CCC2)CC1 (configuration not stated) | -5.72 | -1.27 | 12.6 | -5.19 | -3.18 | -6.67 | 17.8 | 9.57 | -2.08 | -5.06 | -12.8 |
| Cc1nn(C)cc1CNC(=O)c1cn(CCC2CCCCN2)nn1 (configuration not stated) | -3.59 | 2.67 | -4.65 | 9.99 | 9.64 | -1.04 | 20.9 | -18.7 | 6.01 | 16.1 | -3.7 |
| Cc1cc(C(=O)N2C[C@@H]3[C@@H](C2)OCC(=O)N3CC2CC2)no1 | -1.71 | -31.2 | 5.62 | 6.36 | -6.98 | -16.6 | 4.49 | 6.95 | -54.8 | -90.1 | 0.00283 |

Source: ChEMBL document CHEMBL3988442, “University of Dundee, Small-Polar-MMV Screening Library” (2021)
